From PubChem BioAssay
BoNT-A LC inh2: inhibitors of Botulinum neurotoxin A light chain protease; multiplex microsphere protease substrate cleavage, flow cytometry; inhibition, % at 10 µM; 360,000 compounds, 0.17% hits
Bead autofluor: flagged as autofluorescent in microsphere protease counterscreen; compound autofluorescence counterscreen, microsphere flow cytometry; stronger effect = higher value; fluorescence intensity (test concentration not listed); 360,000 compounds, 3.1% hits; in the data active = fluorescence intensity above about 16000; inconclusive = no clear call, values can overlap the other calls
BoNT F protease: blocks Botulinum neurotoxin F light chain protease | Multiplex microsphere protease cleavage assay, flow cytometry | inhibition, % at 10 µM | 360,000 compounds, 0.22% hits; in the data active = inhibition above about 35%, passing the limit was not always enough; inconclusive = no clear call, values can overlap the other calls
Anthrax LF inh2: inhibitors of Bacillus anthracis lethal factor protease | 360,000 compounds, 0.12% hits | AID 588501 | P15917 | inhibition, % at 10 µM | multiplex microsphere protease cleavage assay, LF
Target sequence (P15917 whole entry, looked up): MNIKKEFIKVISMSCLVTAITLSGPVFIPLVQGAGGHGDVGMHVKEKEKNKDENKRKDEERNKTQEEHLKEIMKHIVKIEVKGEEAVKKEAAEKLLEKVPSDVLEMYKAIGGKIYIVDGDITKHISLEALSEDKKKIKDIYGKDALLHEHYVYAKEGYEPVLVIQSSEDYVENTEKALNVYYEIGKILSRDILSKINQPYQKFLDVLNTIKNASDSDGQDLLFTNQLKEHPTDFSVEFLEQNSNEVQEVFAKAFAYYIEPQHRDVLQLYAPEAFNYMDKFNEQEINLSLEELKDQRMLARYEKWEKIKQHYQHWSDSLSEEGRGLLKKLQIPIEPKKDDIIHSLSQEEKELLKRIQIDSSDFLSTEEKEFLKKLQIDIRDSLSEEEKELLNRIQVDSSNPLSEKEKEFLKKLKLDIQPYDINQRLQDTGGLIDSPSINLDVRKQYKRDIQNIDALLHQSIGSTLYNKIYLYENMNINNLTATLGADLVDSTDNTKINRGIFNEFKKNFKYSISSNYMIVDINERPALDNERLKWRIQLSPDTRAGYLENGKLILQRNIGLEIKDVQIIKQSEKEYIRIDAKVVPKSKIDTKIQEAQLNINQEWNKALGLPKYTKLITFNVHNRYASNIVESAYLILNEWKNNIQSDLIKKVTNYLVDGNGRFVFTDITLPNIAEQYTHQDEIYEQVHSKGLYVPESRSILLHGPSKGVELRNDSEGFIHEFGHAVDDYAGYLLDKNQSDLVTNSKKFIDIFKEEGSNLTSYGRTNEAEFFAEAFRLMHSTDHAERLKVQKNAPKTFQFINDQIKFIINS
Of the large screens only hits and unclear results are named; the others gave an inactive call. Rows were chosen to be rich in hits. Some 3.5% of all compounds tested hit in one or more screens of this group. Rule as the data show it, unless noted: active = inhibition above about 30%; inconclusive = no clear call, values can overlap the other calls; inactive = below that.

CCOC(=O)c1ccc(N/C=C\C(=O)c2cccc(OC)c2)cc1	none
COc1cc(OC)c(OC)cc1CN1CCN(c2ccccc2OC)CC1	BoNT-A LC inh2 inconclusive, Bead autofluor 24136
CCOc1cc(C(=O)NCc2ccncc2)cc(OCC)c1OCC	Bead autofluor 19468
CC1CCCC/C1=N\NC(=S)Nc1ccccc1 (stereo not drawn)	none
O=C(C1CCCCN1S(=O)(=O)c1ccccc1)N1CCN(C(c2ccccc2)c2ccccc2)CC1 (stereo not drawn)	Bead autofluor 20580
COC(=O)COc1ccc(S(=O)(=O)NCc2cccnc2)cc1C	Bead autofluor 17503
COc1ccc(C(=O)CSc2nc(C(C)(C)C)nc3ccccc23)cc1	none
CC(=O)c1c(C(C)=O)c(C)n(-c2ccc(C(=O)O)cc2)c1C	none
CC1(C)COC2(OC1)C(=O)N(CN1CCOCC1)c1ccccc12	none
Cc1cc2c(C)ccc(C)c2nc1SCC(=O)c1cccs1	none
C#CCn1cc(Cl)cc(C(=O)Nc2ccccc2)c1=O	none
Cc1cc(C(=O)COc2ccc(C#N)cc2)c(C)n1CC1CCCO1 (stereo not drawn)	none
CCCCCCCn1c(=N)n(CC(=O)c2ccco2)c2ccccc21	Bead autofluor inconclusive, Anthrax LF inh2 72
O=C(NCCN1CCOCC1)c1cccs1	none
O=C(Cc1ccc(-n2c(=S)[nH]c3ccccc3c2=O)cc1)N1CCN(c2ccccc2)CC1	Bead autofluor 22575
COCCOc1cc(NC(=O)c2cccc(OC)c2)c(Cl)cc1Cl	none
COCC(C)NS(=O)(=O)c1ccc(OC)cc1 (stereo not drawn)	Bead autofluor 19695
Cc1ccccc1NC(=O)c1cccc(S(C)(=O)=O)c1	none
Cn1cc(CN2CCN(c3ccccc3)CC2)c2ccccc21	Bead autofluor 21941
CCCC(=O)Nc1ccc(C(=O)NNC(=S)NC(=O)c2cccs2)cc1	none
COC(=O)c1ccc2nc(C)c(C)nc2c1	BoNT-A LC inh2 inconclusive, Bead autofluor 20620
C=CCNC(=S)NNC(=O)c1cccn(Cc2cccc(Cl)c2)c1=O	Bead autofluor 24135
CC(=O)Nc1ccc(NC(=O)c2c(C)noc2C)cc1	none
CCOC(=O)c1c(-c2ccccc2)csc1NC(=O)c1ccc(S(=O)(=O)N2CC(C)OC(C)C2)cc1 (stereo not drawn)	Bead autofluor 23061
CCOC(=O)/C=C1\CC(=O)Nc2cc(C)c(C)cc2N1	Bead autofluor 20731
COCCCNC(=O)c1cn(C)c(=O)c2c1c1ccccc1n2C	none
CC(=O)Nc1cccc(NC(=O)Cc2ccc3ccccc3c2)c1	BoNT F protease inconclusive
CCn1c(COc2ccc(=O)n(-c3ccccc3)n2)nnc1SCc1ccccc1	Bead autofluor 21225
CC(=O)Nc1ccc(S(=O)(=O)Nc2nc3ccccc3nc2N2CCCCCC2)cc1	BoNT-A LC inh2 inconclusive, Bead autofluor 23055
COC(=O)Nc1nnc(-c2ccncc2)s1	Bead autofluor 22886
CCCn1c(=O)c(C(=O)Nc2ncccc2C)c(O)c2ccccc21	none
O=C(O)/C=C/C(=O)c1ccc2c(c1)CCc1ccccc1-2	none
CS(=O)(=O)N1CCC(C(=O)Nc2cccc(C(F)(F)F)c2)CC1	none
COc1cccc(CNC(=O)CN2C(=O)c3ccccc3S2(=O)=O)c1	Bead autofluor inconclusive
Fc1cccc(CO/N=C/c2c(-c3ccccc3)nc3ccc(Cl)cn23)c1	Bead autofluor 16783
Cc1csc2nc(O)c(C(=O)NC3CCCCCC3)c(=O)n12	Bead autofluor 18119
COc1ccc(CNCCc2ccccc2)cc1OCC(N)=O	Bead autofluor 20991
O=[N+]([O-])c1ccc(/C=N/n2c(C3CCCCC3)n[nH]c2=S)cc1	BoNT-A LC inh2 inconclusive, Bead autofluor 22651
O=C(Nc1ccc2ccccc2c1)c1cn(-c2ccccc2)nc1-c1cccs1	Bead autofluor 16591
C#CCOC(=O)c1ccccc1C(=O)N(CC)CC	BoNT-A LC inh2 inconclusive, Bead autofluor 17452
CCCNC(=O)Cn1cnc2sc(C(=O)N3CCN(c4ccc(F)cc4)CC3)c(C)c2c1=O	Bead autofluor 20571
CCc1nc(NCc2ccco2)c2oc3ccccc3c2n1	none
N#Cc1c(N)nc2c(c1-c1cccnc1)CCCCC2	BoNT-A LC inh2 inconclusive, Bead autofluor 21866
CC1CCCN(C(=O)C2c3ccccc3C(=O)N3CCc4ccccc4C23)C1 (stereo not drawn)	Bead autofluor 23724
CC(C)(C)CC(C)(C)NC(=S)Nc1ccc2nc(-c3ccccn3)c(-c3ccccn3)nc2c1	BoNT-A LC inh2 42
Cc1nonc1NC(=O)CSc1nc(C2CCCCC2)nc2ccccc12	none
Cn1c(SCC(=O)N2CCN(c3ccccc3)CC2)nnc1-c1ccco1	Bead autofluor 20444
O=C(CCl)Nc1cc(SCC(O)CO)cc([N+](=O)[O-])c1 (stereo not drawn)	none
CCOC(=O)CCCCC(=O)c1[nH]c(=O)[nH]c1C[n+]1ccc(C)cc1	none
Cc1cc(C)c(C#N)c(Sc2nc(C)c([N+](=O)[O-])c(C)c2C#N)n1	none
N#CCCN(Cc1ccccc1)C(=S)NC(=O)c1ccccc1	BoNT-A LC inh2 inconclusive, Bead autofluor 21936
CCn1c(O)c(C=Nc2ccc(N3CCOCC3)c(Br)c2)c(=O)n(CC)c1=S	Bead autofluor 19239
O=C(N1CCOCC1)N1CCN(c2nc(-c3ccccc3)cs2)CC1	Bead autofluor 22285
Cc1nnc2ccc(-c3ccc(NS(=O)(=O)c4ccc(Cl)s4)cc3)nn12	Bead autofluor inconclusive
C[C@H]1CN(C2CCCCC2)C(=O)[C@@H]1CC(=O)Nc1ccccc1	none
COc1ccc(NC(=O)N(C)C[C@H]2OCCCC[C@H](C)Oc3ccc(NC(=O)Nc4ccc5c(c4)OCO5)cc3C(=O)N([C@@H](C)CO)C[C@@H]2C)cc1	none
COC(=O)c1ccccc1NC(=O)CC(=O)Nc1ccccc1C(=O)OC	none
O=C1OCCC1=COCCCCCOC=C1CCOC1=O	none
CC(C)(C)OC(=O)NCc1ccc(CNC(=O)c2nc[nH]c2C(=O)N2CCN(c3ccccc3)CC2)cc1	none
Cc1cc(C)cc(OCC(=O)Nc2nonc2NC(=O)COc2cc(C)cc(C)c2)c1	BoNT-A LC inh2 inconclusive, Bead autofluor 18944
N#Cc1c(NC(=O)CSc2ncn[nH]2)sc2c1CCCCC2	BoNT-A LC inh2 inconclusive, Bead autofluor 22487
Cc1ccccc1Cn1nnc(-c2ccc3c(c2)OCO3)n1	none
CCN(CC)C(=O)CN(C#N)c1nc(OC)nc(N(C)C)n1	none
CC1(C)NC(=O)N(CC(O)COc2ccc(-c3ccc(C#N)cc3)cc2)C1=O (stereo not drawn)	BoNT-A LC inh2 inconclusive, Bead autofluor 19940
COc1ccc(S(=O)(=O)N(C)C[C@H]2Oc3ccc(NC(=O)Cc4cn(C)c5ccccc45)cc3C(=O)N([C@@H](C)CO)C[C@@H]2C)cc1	none
